Our source for the Percent Effect values is ChEMBL document CHEMBL3988442, “University of Dundee, Small-Polar-MMV Screening Library” (2021).

What all share (design): scale not given: direction of the effect not stated beside the values
Experiment [1] concerns the target Protein translocase subunit SecA (Escherichia coli (strain K12)) (UniProt P10408). The experiment in a line: Assay to Identify E. coli SecA ATPase Inhibitors. The format is functional. Particulars: 30 µM.
Experiment [2] deals with T1, Ubiquitin-activating enzyme e1, putative (Leishmania donovani (strain BPK282A1)) (UniProt E9BSI1).
T1 sequence (whole entry): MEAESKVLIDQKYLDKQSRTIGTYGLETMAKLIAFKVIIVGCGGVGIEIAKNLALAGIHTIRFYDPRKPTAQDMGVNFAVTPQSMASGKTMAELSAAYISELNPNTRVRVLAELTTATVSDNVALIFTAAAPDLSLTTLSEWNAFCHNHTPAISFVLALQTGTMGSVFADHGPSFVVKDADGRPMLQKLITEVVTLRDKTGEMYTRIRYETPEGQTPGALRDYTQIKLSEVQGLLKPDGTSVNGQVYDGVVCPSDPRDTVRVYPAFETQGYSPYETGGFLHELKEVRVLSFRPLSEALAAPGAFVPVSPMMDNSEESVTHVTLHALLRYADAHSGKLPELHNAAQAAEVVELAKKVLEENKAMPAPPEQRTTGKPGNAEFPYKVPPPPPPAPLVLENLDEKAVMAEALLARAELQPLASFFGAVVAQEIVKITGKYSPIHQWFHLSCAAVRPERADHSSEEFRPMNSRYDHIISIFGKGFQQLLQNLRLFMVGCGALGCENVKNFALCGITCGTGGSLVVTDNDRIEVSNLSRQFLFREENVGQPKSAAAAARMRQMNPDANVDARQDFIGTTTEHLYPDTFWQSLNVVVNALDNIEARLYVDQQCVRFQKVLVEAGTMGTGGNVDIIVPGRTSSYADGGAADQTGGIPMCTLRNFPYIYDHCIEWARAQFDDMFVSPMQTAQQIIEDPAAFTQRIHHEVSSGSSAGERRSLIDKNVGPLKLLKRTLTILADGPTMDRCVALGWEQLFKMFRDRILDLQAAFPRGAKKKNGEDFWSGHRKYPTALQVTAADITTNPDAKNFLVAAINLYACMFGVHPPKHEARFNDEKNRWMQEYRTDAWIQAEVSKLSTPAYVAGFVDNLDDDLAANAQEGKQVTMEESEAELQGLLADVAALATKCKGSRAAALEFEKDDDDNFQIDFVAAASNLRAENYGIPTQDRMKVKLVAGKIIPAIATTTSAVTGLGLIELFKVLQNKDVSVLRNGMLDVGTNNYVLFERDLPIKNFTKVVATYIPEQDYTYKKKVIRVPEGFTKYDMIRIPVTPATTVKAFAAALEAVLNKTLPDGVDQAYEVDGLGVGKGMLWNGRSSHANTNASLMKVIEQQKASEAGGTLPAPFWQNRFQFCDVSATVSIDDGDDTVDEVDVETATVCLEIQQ
The experiment in a line: Leishmania donovani Ubiquitin Activating Enzyme (LdE1). In kind it is functional. Particulars: 30 µM.

Experiment [3] has as its target AMP-activated protein kinase, AMPK (Homo sapiens) (UniProt P54646+O43741+P54619+Q9UGJ0+Q9Y478+Q13131+Q9UGI9). In words: AMP-dependent Kinase enzyme assay. An in vitro enzyme assay that detects ADP turnover that is directly proportional to AMPK activity. This uses naive AMPK that is activated during the assay with MK-8722. The format is functional. Particulars: 30 µM.

In experiment [4] the target is Sialic acid-binding Ig-like lectin 9 (Homo sapiens) (UniProt Q9Y336). The experiment in a line: Hs-Siglec9 ALPHAscreen SOP 20170721. Particulars: 10 µM. A general note: Alpha assays give light when donor and acceptor beads are brought close together.
The next experiment has as its system Trypanosoma cruzi. The experiment in a line: Trypanosoma cruzi phosphomannomutase and mannose-1-phosphate guanylyltransferase assay. In kind it is functional. Particulars: 10 µM.
Experiment [5] has as its target T2, Arginase-2, mitochondrial (Homo sapiens) (UniProt P78540).
T2 sequence (whole entry): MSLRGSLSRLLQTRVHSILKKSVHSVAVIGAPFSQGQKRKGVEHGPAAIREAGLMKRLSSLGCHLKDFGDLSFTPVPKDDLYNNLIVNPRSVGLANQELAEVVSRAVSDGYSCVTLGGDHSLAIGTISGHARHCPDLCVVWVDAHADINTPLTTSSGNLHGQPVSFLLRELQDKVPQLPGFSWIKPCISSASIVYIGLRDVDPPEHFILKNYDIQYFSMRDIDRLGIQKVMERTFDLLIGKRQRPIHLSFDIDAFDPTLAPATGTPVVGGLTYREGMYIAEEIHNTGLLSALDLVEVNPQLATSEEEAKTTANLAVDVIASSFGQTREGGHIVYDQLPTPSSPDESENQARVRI
In words: in vitro enzyme assay to detect the production of urea directly proportional to the activity of Arginase II. Note: in the data most compounds retested in dose-response had high values. In kind it is functional. The settings on record: 33.3 µM.

The target in experiment [6] is T3, Proteasome subunit beta (Trypanosoma cruzi) (UniProt O96673).
T3 sequence (whole entry): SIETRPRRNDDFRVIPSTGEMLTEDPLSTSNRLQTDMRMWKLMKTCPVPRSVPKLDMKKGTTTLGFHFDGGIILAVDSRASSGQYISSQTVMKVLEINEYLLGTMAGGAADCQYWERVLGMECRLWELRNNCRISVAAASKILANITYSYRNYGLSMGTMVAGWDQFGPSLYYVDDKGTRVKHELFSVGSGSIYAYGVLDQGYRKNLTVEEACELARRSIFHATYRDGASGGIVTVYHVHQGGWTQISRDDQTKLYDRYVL
The experiment in a line: Trypanosoma cruzi proteasome chymotrypsin-like activity (TcProtChymo) assay. Note: in the data most compounds retested in dose-response had high values. The format is functional. The settings on record: 9.37 µM.

The species entered for another experiment is Homo sapiens. In words: To identify inhibition of the IFN signalling (Jak-Stat) pathway via expression of an eGFP reporter gene under the control of an IFN-stimulated response element (ISRE) containing MxA promoter. The format is functional. The settings on record: 30 µM.
Experiment [7] concerns the target T4, Tyrosyl-tRNA synthetase, putative (Trypanosoma cruzi (strain CL Brener)) (UniProt Q4DSP6).
T4 sequence (whole entry): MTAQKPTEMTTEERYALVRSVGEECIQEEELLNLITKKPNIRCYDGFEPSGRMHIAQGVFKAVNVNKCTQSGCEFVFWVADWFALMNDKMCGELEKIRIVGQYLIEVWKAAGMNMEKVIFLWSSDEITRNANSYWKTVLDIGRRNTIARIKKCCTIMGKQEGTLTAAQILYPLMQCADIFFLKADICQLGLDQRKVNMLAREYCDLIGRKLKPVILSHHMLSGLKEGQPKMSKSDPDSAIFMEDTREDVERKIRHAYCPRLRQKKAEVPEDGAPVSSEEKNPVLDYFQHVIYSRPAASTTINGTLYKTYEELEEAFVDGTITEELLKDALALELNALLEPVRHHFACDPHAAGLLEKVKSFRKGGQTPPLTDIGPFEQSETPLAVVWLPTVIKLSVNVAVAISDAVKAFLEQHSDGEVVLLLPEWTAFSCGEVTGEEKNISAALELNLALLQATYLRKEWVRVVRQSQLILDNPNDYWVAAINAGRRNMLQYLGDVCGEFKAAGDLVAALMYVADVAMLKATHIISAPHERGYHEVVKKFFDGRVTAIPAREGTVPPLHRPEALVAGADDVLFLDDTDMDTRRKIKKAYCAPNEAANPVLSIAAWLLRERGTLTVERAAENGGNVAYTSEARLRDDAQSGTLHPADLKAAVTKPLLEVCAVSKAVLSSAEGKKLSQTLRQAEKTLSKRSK
The experiment in a line: Trypanosoma cruzi tyrosyl tRNA synthetase (TcYRS) _High Tyrosine SOP. Note: in the data most compounds retested in dose-response had high values. The settings on record: 30 µM. In kind it is functional.

Experiment [8] concerns the target T4, Tyrosyl-tRNA synthetase, putative (Trypanosoma cruzi (strain CL Brener)). The experiment in a line: Trypanosoma cruzi tyrosyl tRNA synthetase (TcYRS) SOP. The format is functional. The settings on record: 30 µM.
Experiment [9] deals with Chromo domain-containing protein 1 (Saccharomyces cerevisiae (strain ATCC 204508 / S288c) (Baker's yeast)) (UniProt P32657). The experiment in a line: ScCHD-1 Enzyme Inhibition Assay. Note: in the data most compounds retested in dose-response had high values. In kind it is functional. Particulars: 30 µM.

Molecules are shown by their SMILES. For some of these results: Potency and affinity values are given separately.

Chain of Sialic acid-binding Ig-like lectin 9 (Homo sapiens) (Q9Y336 whole entry): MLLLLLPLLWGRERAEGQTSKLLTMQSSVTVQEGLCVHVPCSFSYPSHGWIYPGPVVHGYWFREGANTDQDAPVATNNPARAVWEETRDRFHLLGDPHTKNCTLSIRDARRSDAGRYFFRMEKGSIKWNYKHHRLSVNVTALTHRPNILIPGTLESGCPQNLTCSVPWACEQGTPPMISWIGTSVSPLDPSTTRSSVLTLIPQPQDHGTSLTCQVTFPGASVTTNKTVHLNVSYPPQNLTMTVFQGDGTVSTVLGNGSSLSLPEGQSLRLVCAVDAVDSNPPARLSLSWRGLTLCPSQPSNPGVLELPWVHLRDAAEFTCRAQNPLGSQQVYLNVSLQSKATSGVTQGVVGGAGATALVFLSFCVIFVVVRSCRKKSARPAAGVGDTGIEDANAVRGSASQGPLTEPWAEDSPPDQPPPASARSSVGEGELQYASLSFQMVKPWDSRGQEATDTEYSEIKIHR
Chain of Chromo domain-containing protein 1 (Saccharomyces cerevisiae (strain ATCC 204508 / S288c) (Baker's yeast)) (P32657 whole entry, the tested form may be a part): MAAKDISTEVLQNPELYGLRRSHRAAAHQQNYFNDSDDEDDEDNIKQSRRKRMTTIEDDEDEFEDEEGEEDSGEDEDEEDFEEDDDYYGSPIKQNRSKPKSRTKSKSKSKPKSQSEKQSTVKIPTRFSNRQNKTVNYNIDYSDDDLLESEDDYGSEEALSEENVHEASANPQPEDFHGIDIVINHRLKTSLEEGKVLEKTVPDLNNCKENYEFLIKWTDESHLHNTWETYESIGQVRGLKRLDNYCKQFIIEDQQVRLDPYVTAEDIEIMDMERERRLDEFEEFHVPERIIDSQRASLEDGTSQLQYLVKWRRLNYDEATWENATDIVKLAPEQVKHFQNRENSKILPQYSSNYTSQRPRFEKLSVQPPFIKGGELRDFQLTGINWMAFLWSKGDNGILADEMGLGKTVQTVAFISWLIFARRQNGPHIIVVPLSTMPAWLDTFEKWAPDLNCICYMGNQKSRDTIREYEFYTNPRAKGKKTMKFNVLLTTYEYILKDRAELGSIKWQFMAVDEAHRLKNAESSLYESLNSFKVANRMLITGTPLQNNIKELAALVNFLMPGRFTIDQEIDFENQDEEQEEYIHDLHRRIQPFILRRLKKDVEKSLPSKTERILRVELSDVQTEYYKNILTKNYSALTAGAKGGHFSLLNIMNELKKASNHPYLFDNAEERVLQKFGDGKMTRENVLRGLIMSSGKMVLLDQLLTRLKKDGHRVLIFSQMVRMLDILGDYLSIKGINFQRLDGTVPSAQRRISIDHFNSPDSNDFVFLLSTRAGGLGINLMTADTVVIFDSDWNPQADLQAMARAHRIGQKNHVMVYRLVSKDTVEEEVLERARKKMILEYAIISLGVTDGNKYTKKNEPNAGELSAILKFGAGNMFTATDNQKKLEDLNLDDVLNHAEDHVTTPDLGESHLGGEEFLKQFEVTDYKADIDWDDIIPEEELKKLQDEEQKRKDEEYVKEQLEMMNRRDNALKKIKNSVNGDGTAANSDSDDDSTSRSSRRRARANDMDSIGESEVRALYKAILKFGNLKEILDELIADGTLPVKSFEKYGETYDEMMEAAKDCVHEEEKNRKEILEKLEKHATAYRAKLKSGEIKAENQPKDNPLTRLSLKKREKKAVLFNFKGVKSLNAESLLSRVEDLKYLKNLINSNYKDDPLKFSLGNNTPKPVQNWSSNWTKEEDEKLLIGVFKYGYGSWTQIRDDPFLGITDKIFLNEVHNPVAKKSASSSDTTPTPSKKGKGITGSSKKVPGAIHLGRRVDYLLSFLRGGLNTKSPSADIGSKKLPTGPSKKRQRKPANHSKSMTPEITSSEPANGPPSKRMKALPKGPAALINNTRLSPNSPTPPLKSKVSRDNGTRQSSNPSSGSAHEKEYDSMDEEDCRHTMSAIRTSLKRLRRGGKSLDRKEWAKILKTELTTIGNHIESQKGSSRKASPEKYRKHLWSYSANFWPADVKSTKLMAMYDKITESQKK
Chain of Protein translocase subunit SecA (Escherichia coli (strain K12)) (P10408 whole entry): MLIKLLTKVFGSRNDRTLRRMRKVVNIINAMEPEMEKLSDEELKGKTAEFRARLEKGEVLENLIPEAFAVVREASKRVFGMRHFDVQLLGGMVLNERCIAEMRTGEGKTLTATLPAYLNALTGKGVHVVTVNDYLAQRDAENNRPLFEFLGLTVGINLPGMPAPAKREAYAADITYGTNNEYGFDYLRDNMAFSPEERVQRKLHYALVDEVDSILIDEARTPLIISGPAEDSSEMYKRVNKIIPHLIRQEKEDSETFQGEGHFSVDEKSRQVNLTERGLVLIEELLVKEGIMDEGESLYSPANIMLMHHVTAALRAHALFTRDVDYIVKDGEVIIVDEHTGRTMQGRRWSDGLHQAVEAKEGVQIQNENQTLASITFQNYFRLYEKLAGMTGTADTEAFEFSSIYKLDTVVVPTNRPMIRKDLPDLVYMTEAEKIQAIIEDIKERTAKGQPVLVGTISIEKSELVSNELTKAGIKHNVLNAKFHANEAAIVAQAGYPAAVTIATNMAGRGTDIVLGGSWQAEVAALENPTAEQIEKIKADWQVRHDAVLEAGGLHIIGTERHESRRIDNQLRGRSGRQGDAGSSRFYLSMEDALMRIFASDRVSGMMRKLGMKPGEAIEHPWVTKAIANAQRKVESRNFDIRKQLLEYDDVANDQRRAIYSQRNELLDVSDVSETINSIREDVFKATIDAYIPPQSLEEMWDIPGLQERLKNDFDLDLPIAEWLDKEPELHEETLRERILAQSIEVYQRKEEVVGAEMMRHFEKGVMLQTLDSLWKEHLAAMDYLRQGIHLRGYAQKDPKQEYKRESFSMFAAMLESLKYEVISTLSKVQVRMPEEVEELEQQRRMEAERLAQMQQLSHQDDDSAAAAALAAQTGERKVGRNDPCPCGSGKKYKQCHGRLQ

On to `CCCC(NC(=O)c1cc(C)ccc1C)c1nnn[nH]1` (stereo not drawn), for which the Percent Effect in experiment [1] is -4.53%; in experiment [2], 13.3%; in experiment [3], -5.34%; in experiment [4], 20.1%; in the experiment on Trypanosoma cruzi it was 7.89%; in [5], 20.8%. The Percent Effect in experiment [6] was 11.7%; in the experiment listed under Homo sapiens, 12.3%; in [7] it was 6.01%; in [8], 13.6%; in experiment [9], -1.49%.
Take `Cc1cnn(CC2CCCCN2Cc2nc(N)c3ccccc3n2)c1` (stereo not drawn): the Percent Effect is -5.11% in experiment [1]; 10.1% in [2]; -4.6% in experiment [3]; 5.93% in experiment [4]; 8.78% with Trypanosoma cruzi; 0% in [5]. Besides, the Percent Effect in [6] was 12.2%; in the experiment listed under Homo sapiens it was -0.892%; in [7], 14.3%; in experiment [8] it was 21.5%; in experiment [9] it was -8.03%.
Regarding `Cn1ccc(CN2CCC(CCc3ccc(O)cc3)CC2)cc1=O`, the Percent Effect in experiment [1] was -1.04%; in experiment [2], 6.33%; in [3], 43.4%; in experiment [4], 0.347%; with Trypanosoma cruzi, 3.38%; in experiment [5], -1.07%. For the same molecule, the Percent Effect in experiment [6] is 1.89%; in the experiment filed under Homo sapiens, 10.3%; in experiment [7], 0%; in experiment [8], -17.7%; in [9], -10.1%.
For the molecule `O=C(Cc1ccc2c(c1)OCCO2)N1CCCC(n2cccn2)C1` (stereo not drawn), the Percent Effect in experiment [1] is 2.92%; in experiment [2], 2.6%; in [3], 13.7%; in [4] it was -3.29%; in the experiment on Trypanosoma cruzi it was 1.08%; in [5], 2.74%. Further, the Percent Effect was 3.15% in [6]; 22.6% in the experiment filed under Homo sapiens; -7.62% in [7]; -2.35% in experiment [8]; -15% in [9].
For `CCC(CC)NC(=O)Cn1nc(C)nc1-c1ccccc1`, the Percent Effect is -4.52% in experiment [1]; 16.2% in [2]; -5.72% in experiment [3]; 3.26% in experiment [4]; -6.32% in the experiment on Trypanosoma cruzi; -1.2% in experiment [5]. In addition, the Percent Effect was 3.6% in experiment [6]; 21.4% in the experiment listed under Homo sapiens; 6.4% in [7]; 11.1% in experiment [8]; -8.07% in experiment [9].
For `CCOC(=O)NC(CNC(=O)c1ncccn1)CC(C)C` (stereo not drawn), the Percent Effect in experiment [1] is -3.7%; in experiment [2], 8.11%; in experiment [3] it was -1.89%; in experiment [4] it was 31.5%; in the experiment on Trypanosoma cruzi it was 5.96%; in [5], 13.7%. For the same molecule, the Percent Effect in experiment [6] was 11.8%; in the experiment listed under Homo sapiens, -4.96%; in experiment [7] it was 4.3%; in experiment [8] it was 13.6%; in [9], -6.28%.
For `CCc1n[nH]c(C2CN(Cc3nccn3CC)CCO2)n1` (stereo not drawn), the Percent Effect in experiment [1] is -0.0966%; in experiment [2], 20.8%; in experiment [3], -2.5%; in experiment [4], -14.5%; in the experiment with Trypanosoma cruzi, 2.45%; in [5], 6.53%. In addition, the Percent Effect in [6] is 9.62%; in the experiment filed under Homo sapiens it was 7.94%; in experiment [7], 12.4%; in experiment [8], 25.9%; in [9], -16.2%.
As to `CC(C)Oc1cc(N2CCC(N3CCC(O)CC3)CC2)nc(N)n1`, the Percent Effect in experiment [1] was 0.0362%; in [2] it was 8.11%; in [3], -10%; in experiment [4], 8.23%; in the experiment with Trypanosoma cruzi it was 4.63%; in [5], -0.476%. Further, the Percent Effect was 11% in experiment [6]; 12.1% in the experiment filed under Homo sapiens; 8.99% in experiment [7]; 17.1% in [8]; -4.42% in [9].
